Bioassay records: PubChem, Broad Institute
SIRT5 block: sirtuin-5 (human) deacylase inhibition; Q9NXA8; inhibition, % at 15 µM; 1.1% of 330,000 active; Purified SirT5, succinyl-peptide AMC, trypsin-coupled fluorescence; in the data active means inhibition above about 15%
Target sequence (Q9NXA8 whole entry, looked up): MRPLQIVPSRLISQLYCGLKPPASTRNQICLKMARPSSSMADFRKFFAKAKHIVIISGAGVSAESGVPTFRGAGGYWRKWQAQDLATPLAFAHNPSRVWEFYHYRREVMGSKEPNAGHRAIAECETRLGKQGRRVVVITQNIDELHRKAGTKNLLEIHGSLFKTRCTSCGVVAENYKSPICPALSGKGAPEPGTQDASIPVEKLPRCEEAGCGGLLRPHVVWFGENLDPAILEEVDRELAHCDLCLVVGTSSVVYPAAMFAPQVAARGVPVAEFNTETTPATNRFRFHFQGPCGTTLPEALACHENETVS
PAX8 inh HTS: PAX8 transcriptional activity inhibition; RMG-I TPO-luciferase reporter, SteadyGlo, 24 h; inhibition, % at 12.6 µM; 1.2% of 360,000 active; AID 652154;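 active means mean replicate inhibition at least 60% with every replicate also reaching 60%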;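 further: luciferase light reporting Pax8 driven TPO promoter activity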
LGR2 inh: inhibitors of bursicon-induced Drosophila LGR2 receptor cAMP signaling. inhibition, % at 9.99 µM. 0.35% of 380,000 active. HEK293 LGR2, CRE-luciferase, bursicon-stimulated, 4 h. AID 720647;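 active means drop in luminescence signal, shown as inhibition above about 50% in the replicate tests, limit read from the data, passing the limit was not always enough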;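 further: agonist challenge used bursicon conditioned medium at about half maximal strength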
PGC1a acetyl inh: lowers PGC1a acetylation signal in U2OS cells; AlphaScreen anti-acetyl-lysine; with virally co-expressed GCN5 acetyltransferase; AID 651687; inhibition, % at 15.6 µM; 0.17% of 350,000 active;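 active means every replicate shows inhibition of at least 40%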
rRNA inh HTS: inhibits bacterial ribosomal RNA function over humanized ribosomes. E. coli WT GFP vs humanized-ribosome RFP mutants, fluorescence, 24 h; stronger effect = lower value; DMSO median 0, no signal -100. AID 720706. 1.6% of 350,000 active. GFP signal change (wild-type ribosome), % (concentration not given with the values);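 active means significant combined selectivity score with lowered wild-type GFP, culture density cut under 30%, mutant RFP and density less affected; inactive means any of these conditions unmet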
EWS-Fli block: blocks EWS/Fli oncoprotein-driven transcription; inhibition, % at 12.6 µM; 0.67% of 350,000 active; A673 NR0B1-luciferase reporter, viability-normalised; AID 651661;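 active means mean inhibition of at least 50% after viability correction, with every replicate also passing that limit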;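 further: firefly luciferase signal divided by Alamar Blue viability fluorescence both relative to DMSO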
A number is an active result; - = inactive; ? = inconclusive; . = no result shown; ! = not active in a repeat. Hits are enriched below; roughly 3.4% of the tested compounds scored in any of these assays.

SMILES	SIRT5 block	PAX8 inh HTS	LGR2 inh	PGC1a acetyl inh	rRNA inh HTS	EWS-Fli block
CC1(C)CC(=O)c2c(-c3cccnc3)n[nH]c2C1	15.2	.	-	-	-	.
COc1ccc(NC(=O)C(Cl)=C(Cl)Cl)cn1	-	-	-	-	-	-
CC(C)c1c(C(=O)N/N=C/c2ccc3c(c2)OCO3)nnn1-c1nonc1N	-	-	-	-	-	-
COC(=O)c1sc2nc(C)cc(C)c2c1N	-	-	-	-	-	-
CC(=O)N[C@H]1CC[C@H](CCNC(=O)Nc2ccc(C(F)(F)F)cc2)O[C@H]1CO	-	-	-	-	-	-
CC(=O)O[C@H]1C(=O)[C@@]2(C)[C@H]([C@H](OC(=O)c3ccccc3)[C@]3(O)C[C@H](OC(=O)[C@H](O)[C@@H](NC(=O)c4ccccc4)c4ccccc4)C(C)=C1C3(C)C)[C@]1(OC(C)=O)CO[C@@H]1C[C@@H]2O	-	-	-	.	-	65
COCC(=O)Nc1ccc2c(c1)C(=O)N(C)C[C@H](OC)[C@H](C)CN(C(=O)Cc1cccnc1)[C@H](C)CO2	-	.	-	-	-	-
C[C@@H]1CN([C@@H](C)CO)C(=O)Cc2cc(NC(=O)Nc3ccc(C(F)(F)F)cc3)ccc2O[C@H]1CN(C)C(=O)Nc1ccc(C(F)(F)F)cc1	-	78.3	-	-	-	-
CN1C(=O)c2cc(NC(=O)C3CCOCC3)ccc2OC[C@@H]2O[C@H](CC(=O)NCc3ccc4c(c3)OCO4)CC[C@@H]21	-	-	-	.	-	-
COc1cccc(-c2cc3nc(-c4ccccc4)cc(N4CCN(C(=O)c5ccoc5)CC4)n3n2)c1	-	68	-	-	-	-
COc1ccc2c3c(n(C)c2c1)[C@@H](CO)N(Cc1ccc(Cl)cc1)CC31CN(CC2CC2)C1	.	.	-	-	-	-
C[C@H]1CN(C)C(=O)Cc2ccccc2O[C@H]1CN(C)S(C)(=O)=O	.	.	.	.	-	.
CC(=O)Nc1ncc2c(n1)CC(c1ccco1)CC2=O (stereo not given)	16	-	.	-	.	.
CO/N=C/C(NC(=O)c1ccc(C(F)(F)F)cc1)C(=O)OC (stereo not given)	-	-	-	-	-	-
Cc1ccc(NC(C(=O)c2ccccc2)c2ccccc2)cc1 (stereo not given)	-	80	-	-	-	-
C[C@@H]1CN([C@@H](C)CO)C(=O)CCCn2nncc2CO[C@H]1CN(C)C(=O)C1CCCCC1	29!	-	-	-	-	-
O=C(N/N=C/c1cc2c(cc1Cl)OCO2)c1cc(-c2ccccc2)n[nH]1	-	-	-	-	-23.9	-
O=C(C[C@H]1C=C[C@H](NC(=O)c2ccccc2)[C@H](CO)O1)NCc1ccc(Oc2ccccc2)cc1	-	.	-	-	-	-
O=C(CN(Cc1ccccc1)S(=O)(=O)c1ccccc1)N/N=C/c1ccccc1[N+](=O)[O-]	-	.	-	-	-19	-
CN(C)/N=C/C=C1\CCC/C(=C\c2ccc(F)c(F)c2)C1=O	-	-	-	-	-27	-
O=C(Nc1ccc(N2CCN(c3ncccc3C(F)(F)F)CC2)nc1)c1cccs1	-	-	92	.	-	-
O=C(N/N=C/c1c[nH]c2ccccc12)c1[nH]c2ccc(Br)cc2c1-c1ccccc1	-	94.0	-	-	-	-
CCOC(=O)N1CCN(c2c(NCc3ccc(F)cc3)c(=O)c2=O)CC1	-	-	-	-	-	57
Cc1c(C(=O)N2CCOCC2)c(S(=O)(=O)Nc2ccccc2)c(C)n1C	19	-	-	-	-	.
N#C/C(=C\c1ccncc1)c1nc2ccccc2o1	-	-	-	-	-	-
SMILES	SIRT5 block	PAX8 inh HTS	LGR2 inh	PGC1a acetyl inh	rRNA inh HTS	EWS-Fli block
CN1CCN(C(=O)C2=C[C@H](C3CC3)C[C@H](OCCCCO)O2)CC1	-	-	.	-	.	-
Cc1[nH]c2ccccc2c1/C=C/C(=O)c1ccccc1	.	-	-	.	.	.
Cc1cccc(-c2ccc([C@@H]3[C@H](CO)N4CCCCN(S(=O)(=O)c5cccc(C)c5)C[C@@H]34)cc2)c1	-	-	-	-	-27.7	-
O=C(O)c1ccc(N/N=C/c2ccc(C(F)(F)F)cc2)cc1	-	-	93.2	-	-	?
COc1ccc(S(=O)(=O)Nc2ccc3c(c2)C(=O)N([C@@H](C)CO)C[C@H](C)[C@@H](CN(C)S(=O)(=O)c2ccccc2)OCCCC[C@@H](C)O3)cc1	20.8	-	-	-	-	-
COCC(=O)N1[C@H](CO)[C@@H](c2ccccc2)C12CN(C(=O)c1cccnc1)C2	-	.	-	-	-	-
CC(=O)N1C[C@@H]2C(c3ccccc3)[C@H](C1)N2C(=O)NC(C)C (stereo not given in full)	.	.	.	.	-	.
Cc1noc(C)c1S(=O)(=O)N(C)C[C@H]1OCCCC[C@@H](C)Oc2ccc(NS(=O)(=O)c3ccc(Cl)cc3)cc2C(=O)N([C@@H](C)CO)C[C@H]1C	-	76	-	-	-	-
COC(=O)c1ccc(C(=O)NC2CCCc3c2cnn3-c2cc(F)cc(F)c2)nc1 (stereo not given)	-	-	-	.	-	52.8
CC(C)NC(=O)Nc1ccc2c(c1)CC(=O)N([C@@H](C)CO)C[C@@H](C)[C@@H](CN(C)C(=O)NC(C)C)O2	-	-	-	-	-	-
CCN1CCN(C(=O)c2ccc(C(F)(F)F)cc2)CC1	20.3	-	-	.	-	-
CCN(C(=O)COC(=O)c1ccc(S(=O)(=O)N2CCCc3ccccc32)cc1)C1CCS(=O)(=O)C1 (stereo not given)	-	97	-	-	-	-
Cc1ccc(S(=O)(=O)N(C)C[C@@H]2OCCCC[C@@H](C)Oc3ccc(NS(=O)(=O)c4ccc(F)cc4)cc3C(=O)N([C@@H](C)CO)C[C@@H]2C)cc1	29.1	-	-	-	-	-
Cc1ccccc1S(=O)(=O)NCC[C@@H]1CC[C@@H](NC(=O)C2CCCCC2)[C@@H](CO)O1	-	-	-	-	-	-
CC(=O)N(C)C[C@H]1Oc2ccc(NC(=O)NC(C)C)cc2C(=O)N(C)C[C@H]1C	.	.	.	.	-	.
COc1ccc(C#Cc2cnc3c(c2)C(=O)N([C@H](C)CO)C[C@H](C)[C@@H](CN(C)C(=O)CC2CC2)O3)cc1	-	-	-	-	-	-
Cc1cc(C)c2cc(C(=O)Nc3ccc(C)c(F)c3)[nH]c2c1	-	-	-	-	-	-
CCCCCCN1C[C@H](O)[C@@H](n2cc(COC(=O)c3ccccc3)nn2)C[C@@H]1c1ccc(Cl)cc1	15.1	-	-	-	-	-
Cc1c(Cl)sn(-c2ccc(Cl)cc2)c1=O	-	-	-	.	-	65
CN(C)C(=O)c1cccc(-c2ccc(C3[C@@H]4CN(S(=O)(=O)c5ccccc5)C[C@H]3N4)cc2)c1 (stereo not given in full)	-	-	-	-	-	-
